Screening results as filed in PubChem.
TEAD-YAP inh: TEAD-YAP interaction inhibition. 640,000 compounds, 1.4% hits. AID 1259422. HEK-TIYL cells, TEAD-Gal4/YAP UAS-luciferase luminescence. inhibition, % at 9.12 µM; in the data active = inhibition above about 32%;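 also: 0% = median of test compound wells and 100% = reference inhibitor wells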
FBW7 activator: human FBW7 E3 ligase activation, primary screen; AID 1259310; normalized activity (activation), % at 26.1 µM; Q969H0; 650,000 compounds, 0.13% hits; AlphaScreen FBW7–phospho-cyclin E peptide binding, activator screen; in the data active = normalized activity above about 1.9%;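 also: purified mutant Fbw7 with reduced substrate affinity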
GPR151 activ: human GPR151 activation; Q8TDV0; 650,000 compounds, 1% hits; PathHunter beta-arrestin GPR151 cells, luminescence; activation, % at 11.2 µM; in the data active = activation above about 4.9%;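 also: 0% = median of compound wells and 100% = cells with positive control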
MITF inh: human MITF inhibition, primary screen; O75030; AlphaScreen MITF homodimerization, bead proximity signal; inhibition, % at 2.6 µM; 650,000 compounds, 0.91% hits; in the data active = inhibition above about 50%;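 also: 0% = vehicle wells with protein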
MITF confirm: human MITF inhibition, confirmation; shares compounds with MITF inh; AlphaScreen MITF homodimerization, biotin/His-MITF beads; inhibition, % at 2.6 µM; 4,700 compounds, 16% hits;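 active = inhibition above a cutoff derived from the DMSO control wells, cut at about 28% in these data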;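 also: 0% = MITF dimer wells with DMSO only; inhibitors lower the bead chemiluminescence by keeping MITF from dimerizing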
AS interf DR: optically interferes with AlphaScreen signal in dose response. shares compounds with MITF inh. AlphaScreen optical interference counterscreen, cell-free. IC50, µM. 480 compounds, 6% hits. AID 1259373; call rule not given here
AS interf ctr: counter-screen: compounds optically interfering with AlphaScreen | LysRS AlphaScreen counterscreen, signal interference, triplicate | shares compounds with MITF inh | inhibition, % at 2.6 µM | 4,700 compounds, 7.6% hits;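 active = inhibition above a cutoff derived from the DMSO control wells, cut at about 30% in these data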
An asterisk follows results filed as active; . = no result shown. The list is not random: actives were taken first. Their share in the collection is about 3.5%.

SMILES | TEAD-YAP inh | FBW7 activator | GPR151 activ | MITF inh | MITF confirm | AS interf ctr | others
COc1cc(NC(=O)c2cc([N+](=O)[O-])ccc2N2CCOCC2)c(OC)cc1Cl | 6 | 0 | 1 | 9 | . | .
O=C(NCc1ccccc1)N1CCN2C(=O)[C@@H]3CCCN3C(=O)[C@H]2C1 | 2 | 0 | 0 | 77* | 74* | -9 | AS interf DR=>6.5
CC(C)c1ccc(NC(=O)c2cc(S(=O)(=O)N3CCCCC3)ccc2F)cc1 | -7 | 0 | -2 | 15 | . | .
Cc1ccc(CN2CCN(S(=O)(=O)c3ccc(C)cc3)CC2)cc1 | 1 | 0 | 1 | -6 | . | .
O=C(C1CCC1)N1CCC(Cn2cnc3ccccc32)CC1 | 2 | 0 | 3 | 52* | 6 | 9
CC(O)CNc1nc2c(c(=O)n(Cc3ccccc3F)c(=O)n2C)n1C (centres undefined) | 0 | 0 | 0 | 61* | 6 | 11
COc1ccc(CN2CCN(Cc3ccccc3Cl)CC2)cc1OC | 0 | 0 | 1 | 71* | 11 | 22
Fc1ccc(OCCN2CCNCC2)cc1 | 10 | 0 | 2 | 60* | -11 | -4
O=C(c1ccccc1F)N1CCN(C2CCN(Cc3ccccc3)CC2)CC1 | 5 | 0 | 0 | 61* | 9 | 18
Cc1ccc(Nc2nc(NCCN3CCOCC3)nc3nccnc23)cc1C | -8 | 1 | -2 | 61* | -7 | -4
CCC(=O)c1ccccc1OCCN1CCN(C)CC1 | 7 | 0 | -1 | 13 | . | .
CC(=O)Nc1ccc(/C=C(\C#N)C(=O)Nc2cc(C(F)(F)F)ccc2Cl)cc1 | -6 | 0 | 0 | -2 | . | .
OC1CCC(Nc2ncc(-c3ccccc3Oc3ccccc3)n3ccnc23)CC1 (centres undefined) | -1 | 0 | 0 | 21 | . | .
O=C(Nc1nnc(SCc2cccc(C(F)(F)F)c2)s1)C1CC1 | 1 | 0 | 2 | 9 | . | .
COc1cc(CN2CCN(C(=O)c3cc(OC)c(OC)c(OC)c3)CC2)c([N+](=O)[O-])cc1OC | -4 | 0 | -2 | 36 | . | .
Fc1ccc(CN2CCC(N3CCCCC3)CC2)cc1 | 10 | 0 | 0 | 45 | . | .
Cc1ccc(S(=O)(=O)N2CCN(Cc3cccnc3)CC2)cc1 | -7 | 0 | 0 | 83* | 7 | 7
Cc1ccc(S(=O)(=O)C(CNC(=O)c2ccccc2)c2ccco2)cc1 (centres undefined) | -18 | 0 | 1 | 11 | . | .
Cc1ccc(OCCCN(C)C)c([N+](=O)[O-])c1 | -3 | 0 | 0 | 68* | -1 | 10
OCCNc1cc(-c2cccs2)ncn1 | -17 | 0 | 1 | 56* | 53* | 3 | AS interf DR=>6
O=C(C(c1ccccc1)c1ccccc1)N1CCN(Cc2ccc(F)cc2)CC1 | 6 | 0 | -2 | 62* | 9 | 23
O=C(CNCC1CCCCC1)Nc1ccccc1N1CCOCC1 | -8 | 0 | 0 | 66* | 8 | 17
O=c1c2cccnc2[nH]c(=S)n1CCc1ccccc1Cl | -8 | 0 | 2 | 23 | . | .
Cc1cc2ncn(Cc3noc(-c4ccco4)n3)c2cc1C | -19 | 0 | 1 | 55* | 33* | -5 | AS interf DR=>6.5
NC(=O)Cn1cnc2sc3c(c2c1=O)CCC3 | -6 | 0 | 0 | 66* | 60* | 3 | AS interf DR=>6.5
SMILES | TEAD-YAP inh | FBW7 activator | GPR151 activ | MITF inh | MITF confirm | AS interf ctr | others
O=C(COC(=O)c1cc(-c2ccco2)nc2ccccc12)NC1CC1 | 7 | 0 | -2 | 51* | 40* | -3 | AS interf DR=>6.9
CC(=O)Oc1cc(C(=O)OCC(=O)Nc2ccc(C)cc2)cc(OC(C)=O)c1OC(C)=O | -5 | 0 | 1 | 80* | 56* | 16 | AS interf DR=>7
Cc1ccc(O)c(N=Nc2ccc(S(=O)(=O)O)cc2)c1 | 14 | 0 | -7 | 9 | . | .
COc1ccc(CN2CCN(Cc3ccc(C(F)(F)F)cc3)CC2)cc1 | 7 | 0 | 1 | 86* | 6 | 14
COc1ccc(/C=C2\N=C(c3ccc4c(c3)OCO4)OC2=O)cc1Cl | 0 | 0 | -1 | 69* | 74* | 10 | AS interf DR=>5.4
COc1cc(CN2CCN(Cc3cccc(C)c3)CC2)cc2c1OCO2 | 1 | 0 | 1 | 58* | 1 | -1
O=C1CCCN1CCn1cnc2c(Nc3ccc(N4CCOCC4)cc3)nc(Nc3ccc4ncccc4c3)nc21 | -13 | 0 | 2 | 7 | . | .
CCOC(=O)C1(CCc2ccccc2)CCN(Cc2cnn(C)c2)CC1 | 6 | 0 | 0 | 2 | . | .
COc1cccc(CN2CCN(C(=O)c3ccncc3)CC2)c1OC | 7 | 1 | -1 | 83* | 11 | 19
CCc1ccc(N2CC(C(=O)Nc3cccc(OC(C)C)c3)CC2=O)cc1 (centres undefined) | 12 | 0 | 0 | 16 | . | .
CSCC(=O)NCC1Cc2cc(F)cc(-c3ccc(C(C)=O)s3)c2O1 (centres undefined) | 4 | 0 | -1 | 3 | . | .
CC(=O)c1ccc(N2CCN(Cc3ccccc3[N+](=O)[O-])CC2)cc1 | -12 | 0 | 0 | 51* | 1 | 2
O=[N+]([O-])c1ccccc1CN1CCN(Cc2ccco2)CC1 | -7 | 0 | 0 | 54* | 7 | 15
CCc1ccc(CN2CCN(Cc3ccccc3[N+](=O)[O-])CC2)cc1 | 1 | 0 | 1 | 74* | 9 | 0
Cc1cc(NC(=O)CN(C2=NC3CS(=O)(=O)CC3S2)c2ccc(C)c(C)c2)n[nH]1 (centres undefined) | -4 | -1 | 0 | 5 | . | .
Cc1sc2nc(CNCc3ccco3)[nH]c(=O)c2c1-c1ccccc1 | 5 | 0 | 3 | 58* | -1 | 5
CCN(CCN(C)C)Cc1ccc(F)c(F)c1 | 3 | 0 | -1 | 60* | 0 | -5
Cc1cccc(N=c2sc(C3=c4ccccc4=NC3=O)c(O)n2-c2cccc(C)c2)c1 | 2 | 0 | 0 | -3 | . | .
O=c1[nH]c(CN(CCO)Cc2nc3sccc3c(=O)[nH]2)nc2sccc12 | 6 | 0 | 0 | 78* | 47* | 100*
CCOc1ccc(-n2c(=S)sc3c(=O)n(-c4ccc(F)cc4)c(SCC(=O)c4ccc(F)cc4)nc32)cc1 | -2 | 0 | 0 | -6 | . | .
CC1(C)CC(=O)C/C(=N\Nc2n[nH]c(=O)[nH]c2=O)C1 | 12 | 0 | 0 | 2 | . | .
CCOc1ccccc1CN1CCN(Cc2ccc(-n3cccn3)cc2)CC1CCO (centres undefined) | -9 | 0 | 0 | -4 | . | .
CC(=O)NCC(c1cccs1)S(=O)(=O)c1ccc(C)cc1 (centres undefined) | -7 | 1.9* | 1 | 51* | 60* | -8 | AS interf DR=>6.4
Cc1ccc(N2C(=O)CC(c3ccccc3)C3=C2CC(C)(C)CC3=O)cc1 (centres undefined) | 11 | 0 | -2 | 11 | . | .
CS(=O)(=O)N(Cc1ccccc1Cl)c1ccc(C(=O)NCc2ccco2)cc1 | -2 | 0 | 0 | 3 | . | .
C=CCOC(=O)C1=C(C)NC2=C(C(=O)CCC2)C1c1cccc(OC)c1 (centres undefined) | -4 | 0 | -1 | -1 | . | .
